Screening data from PubChem BioAssay.
An excerpt weighted towards active compounds, which were near 11% of everything screened.
NPSR antagonist – antagonists of human neuropeptide S receptor cAMP signaling; Potency, µM (titrated, usually from 38.3 µM), actives largely listed as inhibitors; CHO-NPSR cells, cAMP TR-FRET, antagonist mode; hit rate 1% among 220,000; Q6W5P4; active means well fitted curve in the direction sought with a large enough effect; inconclusive means small, poorly fitted or top-dose-only effect, or another doubt; inactive means no such curve, though single readings can be large; an effect the other way counts as inactive or inconclusive; further: nearly all actives have a fitted effect of over 50% in size
ALDH1A1 block – blocks purified human ALDH1A1 activity. Potency, µM (top dose mostly 75.3 µM), actives largely listed as inhibitors. hit rate 7.3% among 220,000. Purified ALDH1A1, NADH fluorescence, propionaldehyde substrate
IMPase Li inh – cell-permeable IMPase inhibitors with lithium potentiation | CHO-M1 cells, IP1 TR-FRET (IP-One), carbachol + lithium | Potency, µM (highest dose often 59.4 µM), usual class: inhibitors | hit rate 0.35% among 210,000 | AID 1457; active means well fitted curve in the direction sought with a large enough effect; inconclusive means small, poorly fitted or top-dose-only effect, or another doubt; inactive means no such curve, though single readings can be large; an effect the other way counts as inactive or inconclusive;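 further: IP1 builds up when IMPase is blocked and the TR-FRET signal falls; nearly all actives have a fitted effect of over 50% in size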
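IP1 accumulation measured by competitive TR-FRET in lysed CHO-M1 cells after 30 min compound exposure at 37C, with a small lithium addition to potentiate weak responses. Hill-equation AC50 from ratio and donor-channel data.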
IMPase cell inh – IMPase inhibition in cells; P97697; CHO-M1 cells, IP1 accumulation, HTRF TR-FRET ratio; inhibition (IP1 accumulation), % at 46.1 µM; 120,000 tested, under 10 active; active means well fitted curve in the direction sought with a large enough effect in the signal ratio, not every such curve was filed as active; inconclusive means small, poorly fitted or top-dose-only effect, or a change in a side signal; inactive means no such curve, though single readings can be large or run the other way; the % refers to the signal ratio;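 further: cells stimulated with carbachol in lithium chloride buffer; higher means more IMPase inhibition seen as more IP1 and lower FRET ratio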
Target sequence (P97697 whole entry, looked up): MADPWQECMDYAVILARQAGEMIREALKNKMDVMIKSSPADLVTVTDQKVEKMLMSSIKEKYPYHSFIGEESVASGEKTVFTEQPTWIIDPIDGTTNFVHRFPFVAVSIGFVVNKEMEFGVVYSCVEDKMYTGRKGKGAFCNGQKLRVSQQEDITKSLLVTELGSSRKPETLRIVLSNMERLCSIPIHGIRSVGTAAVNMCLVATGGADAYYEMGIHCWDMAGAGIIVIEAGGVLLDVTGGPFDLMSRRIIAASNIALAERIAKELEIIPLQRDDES
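The IP-One HTRF competitive assay in carbachol-stimulated CHO-M1 cells quantifies cellular IP1. Compounds spanned up to 46 uM final, and activity is expressed as AC50 from concentration-response fits of the ratio and donor data.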
HPGD block – HPGD (human) dehydrogenase inhibition | P15428 | purified HPGD, NADH fluorescence kinetic, PGE2 substrate | Potency, µM, hits mostly inhibitors | hit rate 4.3% among 150,000 | AID 894
Target sequence (P15428 whole entry, looked up): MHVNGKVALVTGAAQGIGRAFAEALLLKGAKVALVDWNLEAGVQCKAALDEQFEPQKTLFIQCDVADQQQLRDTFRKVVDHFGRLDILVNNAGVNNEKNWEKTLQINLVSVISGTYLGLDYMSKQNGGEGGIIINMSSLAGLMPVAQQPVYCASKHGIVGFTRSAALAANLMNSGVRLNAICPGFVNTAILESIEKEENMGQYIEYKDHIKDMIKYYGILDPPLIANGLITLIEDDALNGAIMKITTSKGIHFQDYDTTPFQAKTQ
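NADH formation kinetics: reaction with 30 uM PGE2 and 1 mM NAD+ (final), 20 nM enzyme, Tris-HCl pH 8 with Tween 20, after 15 min compound preincubation at room temperature. Fluorescence change, last versus first of five reads.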
PNC inhibitor – perinucleolar compartment assembly inhibition; PC3M PTB-GFP, PNC prevalence imaging, 16 h; active compounds read low; activity change (PNC), negative = inhibition, % at 10 µM; hit rate 3.1% among 140,000;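 active means readout at or below -70, meaning at least 70% loss of cells showing the perinucleolar compartment, a nuclear body marking cancer cells; inconclusive means readout between -30 and a set limit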
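Compounds are pinned in duplicate onto adhered PC3M cells stably expressing GFP-tagged PTB and incubated 16 h at 37 C. Cells are then fixed, nuclei stained with Hoechst, and PNC-positive cells counted.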
Each line names hits and unclear results; the compound was inactive in the other large screens. Unless noted, the call rests on the fitted dose curve; in most records, active means well fitted inhibition curve with a large enough effect (not every such curve was filed as active); inconclusive means small, poorly fitted or top-dose-only effect, or another doubt; inactive means no such curve, though single readings can be large or run the other way.

O=C1c2ccccc2C(=O)N1CCC(c1ccc(F)cc1)c1ccco1 (configuration not stated)	ALDH1A1 block 10µM
CCCOc1ccccc1-n1sc2c(c1=S)-c1cc(OC)cc3c1N(C(=O)C3=O)C2(C)C	NPSR antagonist inconclusive
CCOc1ccc(NC(=O)CN2CCN(C3c4ccccc4-c4ccccc43)CC2)cc1	ALDH1A1 block 11µM
CCOc1ccc(C(C)C)cc1S(=O)(=O)N1CCOCC1	ALDH1A1 block 8.9µM (no result: IMPase cell inh, HPGD block, PNC inhibitor)
COCCNC(=O)C1CCN(S(=O)(=O)c2ccccc2)CC1	HPGD block 25µM
CCOC(=O)c1c(-c2ccc(C)cc2)csc1NC(=O)c1ccc(C(C)(C)C)cc1	none (no result: NPSR antagonist, ALDH1A1 block, IMPase Li inh, HPGD block, PNC inhibitor)
Cc1nn(-c2ccccc2)c(N)c1Sc1ccccc1[N+](=O)[O-]	ALDH1A1 block inconclusive
O=C(O)C1C(c2ccccc2)C(C(=O)Oc2ccccc2)C1c1ccccc1 (configuration not stated)	ALDH1A1 block 16µM, PNC inhibitor inconclusive
Cc1ccc(CN2C(=O)/C(=C\c3ccc(C(=O)NCc4cccnc4)cc3)Oc3ccccc32)cc1	ALDH1A1 block inconclusive, HPGD block inconclusive, PNC inhibitor inconclusive
O=C(NC1CCCCC1)c1cc2nc3c(c(C(F)(F)F)n2n1)CCCC3	ALDH1A1 block inconclusive, HPGD block 28µM
CCN(CC)C(=O)c1ccc2nc3ccccc3nc2c1	ALDH1A1 block inconclusive, HPGD block 0.89µM (no result: IMPase cell inh)
COC(=O)[C@@H]1C[C@@H]2CC[C@@H](O)C[C@@H]2N1Cc1ccccc1OS(=O)(=O)c1ccc(C)cc1	ALDH1A1 block inconclusive (no result: IMPase cell inh, PNC inhibitor)
c1ccc(CCc2nn3c(Cc4ccccc4)nnc3s2)cc1	ALDH1A1 block 8.9µM, HPGD block 11µM
Cc1ccc(/C=C/C(=O)Nc2ccc(S(N)(=O)=O)cc2)o1	ALDH1A1 block 25.1µM (no result: HPGD block, PNC inhibitor)
Cc1ccccc1CSCCNS(C)(=O)=O	none
COc1ccc(NC(=S)N2CCCC(c3nc4ccc(C)cc4[nH]3)C2)c(OC)c1 (configuration not stated)	none (no result: IMPase cell inh, HPGD block, PNC inhibitor)
O=c1[nH]c(CSc2nc(-c3ccccc3)cs2)nc2ccccc12	ALDH1A1 block inconclusive (no result: IMPase cell inh)
CC(C)(C)C1CCc2c(sc(NC(=O)CSc3nnc(-c4ccccc4)o3)c2C#N)C1 (configuration not stated)	ALDH1A1 block inconclusive (no result: IMPase cell inh)
CCOC(=O)C1(CCCc2ccccc2)CCN(C(=O)C(C)n2cncn2)CC1 (configuration not stated)	ALDH1A1 block 7.1µM (no result: IMPase cell inh, HPGD block, PNC inhibitor)
Cc1ccc2[nH]cc(CCNC(=O)/C=C/c3ccco3)c2c1	none (no result: ALDH1A1 block, IMPase Li inh, IMPase cell inh, HPGD block, PNC inhibitor)
CC(C)Sc1nc2c(c(=O)[nH]c(=O)n2C)n1Cc1ccc(Cl)cc1	ALDH1A1 block 35µM, HPGD block inconclusive
NC(=O)NCCC1=CCCCC1	none
CCOC(=O)CNC(=O)CSc1ncnc2c1cnn2-c1ccc(OC)cc1	HPGD block inconclusive
CC(=O)NC1Sc2ccccc2N=C1c1ccccc1 (configuration not stated)	ALDH1A1 block 25µM, HPGD block inconclusive
O=C(CN1C(=O)NC2(CCCCCC2)C1=O)N1CCC(Cc2ccccc2)CC1	ALDH1A1 block 22µM, IMPase cell inh inconclusive
CC(C)Sc1nc2c(c(=O)[nH]c(=O)n2C)n1CCc1ccccc1	ALDH1A1 block inconclusive, PNC inhibitor inconclusive
Cc1ccc(/C=C/C(=O)Nc2ccncc2)o1	ALDH1A1 block inconclusive, HPGD block inconclusive (no result: IMPase cell inh)
CC(=O)C1=C(O)C(=O)N(CO)C1c1ccccc1F (configuration not stated)	PNC inhibitor inconclusive
O=C(CN1CCN(c2ccc(O)cc2)CC1)Nc1cc(S(=O)(=O)N2CCCCC2)ccc1Cl	ALDH1A1 block 24µM (no result: IMPase cell inh, HPGD block, PNC inhibitor)
Cc1ccc(-n2c(SCC(N)=O)nc3c([nH]c4ccccc43)c2=O)cc1	ALDH1A1 block 11µM, PNC inhibitor inconclusive
